The source of these data is PubChem BioAssay AID2441 (National Center for Advancing Translational Sciences (NCATS), 2010).

The other results are listed elsewhere or left out. Inconclusive results are not listed. The source made the active and inactive calls. The call rests on the fitted dose curve; in most records, active means well fitted inhibition curve with a large enough effect; inconclusive means small, poorly fitted or top-dose-only effect; inactive means flat fitted curve, though single readings scatter.

This test in a line: Cell cycle validation with wells to cells screening paradigm. The settings on record: HeLa cell cycle G2/M arrest, Hoechst DNA content imaging. An excerpt:
Understanding cell cycle regulation is a critical component in combating various diseases such as cancer. Proper execution of cell cycle activity is essential for processes such as cell growth, DNA replication, and mitosis and surveillance mechanisms function as cell cycle checkpoints at the G1, S, and G2/M phases. Thus, profiling agents which disrupt cancer cell division represents a large effort in oncology-based studies. Compound-induced cell cycle perturbations can be analyzed through changes in specific cell cycle phase markers, such as DNA content, using high content screening. […] Furthermore, recent imaging based studies have performed cell cycle analysis following compound treatment where phenotypic fingerprints for phases of the cell cycle were determined or concentration-response based testing of selected compounds and drugs was used to measure a phenotypic profile in a dose-dependent manner. […]
Reagents: 70% EtOH, Hoechst Stain, PBS Controls: 7.6 uM (final starting concentration) Vinblastine and 38.3 uM (final starting concentration) nocodazole were dispensed into columns 1 and 2, respectively, and titrated 1:2 in DMSO (16-point in duplicate). […] Plates were read on the Acumen eX3 system and concentration response curves were generated after the readings. […]
On to `O=c1cc(-c2ccccc2)[nH]c2nc(Cl)ccc12`, for which the Potency was 2000 nM (active).
